Results on 65 compounds are retold here after PubChem BioAssay AID1347076 (National Center for Advancing Translational Sciences (NCATS), 2019).

Structures are written as SMILES. Among all 400,000 compounds or so, about 13,000 (3.2%) were called active. Another 18% or so got no clear call; they are omitted. The full list was thinned out, with actives kept by preference. A number with no mark means an inactive call. The call rests on the fitted dose curve; in most records, active means well fitted cell-killing curve with a large enough effect; inconclusive means small, poorly fitted or top-dose-only effect, or effect the other way; inactive means flat fitted curve, though single readings scatter.
On the % scale 0 is the no-effect control and ±100 the full control effect; potency means the concentration at half of the fitted maximal effect.

The experiment is described as follows: qHTS assay for MDR1-selective chemotherapeutics: Primary screen using the drug-selected MDR subline cells KB-V1. Further: nearly all actives have a fitted effect of over 60% in size. To be noted: KB-V1 MDR cells viability, CellTiter-Glo, 72 h; series mostly up to 46.1 µM; activity change, negative = cytotoxicity: at the top concentration. The method in brief: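 Following 72 h at 37 degrees C with compound, KB-V1 cell viability was read by CellTiter-Glo luminescence, medium being phenol-red-free DMEM plus 10% FBS; concentration-response parameters came from normalized, curve-fitted qHTS data.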
On to `CCOC(=O)C1(CCOC)CCN(Cc2ccc(C(=O)OC)cc2)CC1`, for which the “activity change, negative = cytotoxicity” value was 3.28%.

With `Cc1cccc(N(Cc2ccccc2)C(=O)c2cc(S(=O)(=O)N3CCOCC3)ccc2F)c1`, the “activity change, negative = cytotoxicity” value was -12.4%.

In the case of `COc1ccc(C(=O)NC2CC2)cc1OC1CCN(Cc2ccc(SC)cc2)CC1`, the “activity change, negative = cytotoxicity” value is -8.65%.

For the compound `N#Cc1ccc(C(C(=O)NCc2ccccc2)n2c(=O)c(-c3ccco3)nc3ccccc32)cc1` (stereo not given), the “activity change, negative = cytotoxicity” value was -9.55%.

In the case of `NC(=O)C1(N2CCCC2)CCN(Cc2ccccc2)CC1`, the “activity change, negative = cytotoxicity” value is -12.1%.

As to `Cc1cccc(S(=O)(=O)N(C)C[C@H]2OCc3cnnn3CCCC(=O)N([C@@H](C)CO)C[C@H]2C)c1`, the “activity change, negative = cytotoxicity” value is 6.43%.

Consider `COCc1ccc(C(=O)N2CCc3c([nH]c4ccccc34)C2c2ccccn2)s1` (stereo not given), for which the Potency was 18.4 µM (active).

On to `Nc1ncnc2c1ncn2[C@@H]1O[C@H](C(=O)N2CCCN(Cc3ccccc3F)CC2)[C@@H](O)[C@H]1O`, for which the “activity change, negative = cytotoxicity” value was 0.685%.

For `COc1ccc2nc(N3CCCC(O)C3)c(C#N)cc2c1` (stereo not given), the “activity change, negative = cytotoxicity” value is 20.8%.

With `CCOc1ccc(S(=O)(=O)Nc2ccc(OC)nc2)cc1`, the “activity change, negative = cytotoxicity” value was -0.792%.

Take `O=C(Nc1ccc(Cl)cc1)c1csc([C@H]2C[C@H](O)[C@@H](CO)O2)n1`: the “activity change, negative = cytotoxicity” value was -8.14%.

As to `O=C(Nc1nnc(S(=O)(=O)N2CCCc3ccccc32)s1)c1cccc(F)c1`, the “activity change, negative = cytotoxicity” value is -5.74%.

Take `COc1ccc(C(O)c2nc(-c3ccc4c(c3)OCO4)cs2)cc1` (stereo not given): the “activity change, negative = cytotoxicity” value was 2.33%.

Consider `COc1ccc(-c2ccc(C(=O)NCCN3CCOCC3)c3occc23)c(C)c1`, for which the “activity change, negative = cytotoxicity” value is 0%.

For `COc1cc2nc(NCC(C)c3ccccc3)n3nc(-c4ccccc4)nc3c2cc1OC` (stereo not given), the “activity change, negative = cytotoxicity” value is -3.41%.

Regarding `Cc1ccc(C(O)P(=O)(OC(C)C)c2ccc(N(C)C)cc2)cc1` (stereo not given), the “activity change, negative = cytotoxicity” value is -1.44%.

As for `C[C@H]1CN([C@@H](C)CO)C(=O)CCCn2cc(nn2)CO[C@@H]1CN(C)S(=O)(=O)c1ccccc1C#N`, the “activity change, negative = cytotoxicity” value was -13.8%.

Consider `CC(C)OC(=O)c1ccc(NCc2cc(O)ccc2O)cc1Cl`, for which the “activity change, negative = cytotoxicity” value was -6.71%.

On to `CN1CCN(c2oc(-c3ccc(COc4ccc(Cl)cc4)o3)nc2C#N)CC1`, for which the “activity change, negative = cytotoxicity” value was 8.39%.

Take `CN(C)c1nc(Nc2ccc(Cl)c(Cl)c2)nc(N(C)C)n1`: the “activity change, negative = cytotoxicity” value was -2.76%.

In the case of `N#Cc1ccc(Oc2ccc(C(F)(F)F)cc2NC(=O)c2ccc(F)cc2)cc1`, the “activity change, negative = cytotoxicity” value was 14.9%.

`Cn1c(SCC(=O)OC2CCCCC2)nnc1-c1ccc(S(=O)(=O)N2CCCC2)cc1`: the “activity change, negative = cytotoxicity” value is -8.43%.

For `CCCNC(=O)C1(C)CCN(C(=O)c2ccc(F)cc2Cl)C1` (stereo not given), the “activity change, negative = cytotoxicity” value was 4.08%.

Take `COc1ccc(CCCNC(=O)C2Cc3c(-c4cccc(C(N)=O)c4)ccnc3O2)cc1` (stereo not given): the “activity change, negative = cytotoxicity” value is -6.13%.

With `O=C(Nc1ccccn1)c1sc2ccc([N+](=O)[O-])cc2c1Cl`, the “activity change, negative = cytotoxicity” value is -9.59%.

Turning to `Clc1ccc2nc(-c3ccccc3)nc(C(Cl)Cl)c2c1`, the Potency is 3.66 µM (active).

For the compound `CCCCn1nnnc1C1(C)CCC(=O)N1Cc1ccc(OC)c(OC)c1` (stereo not given), the “activity change, negative = cytotoxicity” value was -7.85%.

For `CC1CCCN(CC(=O)Nc2cc(Cl)ccc2Oc2ccccc2)C1` (stereo not given), the “activity change, negative = cytotoxicity” value was 2.14%.

As for `Cc1ccc(Cl)cc1N1CCN(C(=O)C2CCC(CNS(=O)(=O)c3cccs3)CC2)CC1` (stereo not given), the Potency was 10.3 µM (active).

For `Cc1nn(-c2ccccn2)c2c1C(c1ccncc1)C1=C(CC(C)(C)CC1=O)N2` (stereo not given), the “activity change, negative = cytotoxicity” value was -6.62%.

Consider `CCOc1ccc(NC(=O)c2cc3c(=O)n(Cc4cccs4)ccc3nc2C)cc1`, for which the “activity change, negative = cytotoxicity” value is -7.46%.

Regarding `CC1(C(=O)NS(=O)(=O)c2ccc(Cl)cc2)CCN1C(=O)CC1CCCC1` (stereo not given), the “activity change, negative = cytotoxicity” value is 5.47%.

`CN(c1ccccc1)c1nc(N)c([N+](=O)[O-])c(NCc2ccco2)n1`: the Potency was 20.6 µM (active).

As for `COc1ccc(CNC(=O)[C@H](Cc2c[nH]c3ccccc23)NC(C)=O)cc1OC`, the “activity change, negative = cytotoxicity” value was -5.89%.

Take `O=C(Nc1ccc(NC(=O)c2cccs2)cc1)c1ccc2ccccc2c1`: the “activity change, negative = cytotoxicity” value was 1.68%.

Consider `O=C(NC1CCCC1)C(c1ccccn1)N(C(=O)c1csnn1)C1CCCC1` (stereo not given), for which the Potency was 20.6 µM (active).

Take `Cc1cc2c(=O)n(C)c(SCC(=O)c3cc4ccccc4o3)nc2s1`: the “activity change, negative = cytotoxicity” value was 0%.

For `COC(=O)C1=C(C)NC(=O)CC1c1ccccc1OC` (stereo not given), the “activity change, negative = cytotoxicity” value is -1.64%.

Consider `CCCN(CCC)C(=S)Nc1cc(C(=O)OC)ccc1C(=O)OC`, for which the Potency is 20.6 µM (active).

As for `COc1ccc(Nc2ncnc3ccc(Br)cc23)c(OC)c1`, the “activity change, negative = cytotoxicity” value was 0.531%.

With `COc1ccccc1-n1c(-c2ccc(C)cc2)cn2c3c(=O)n(C)c(=O)n(C)c3nc12`, the “activity change, negative = cytotoxicity” value is 27.5%.

As for `Cc1noc(C)c1C(=O)Nc1ccccn1`, the “activity change, negative = cytotoxicity” value was -0.416%.

For `CN(C(=O)CC(NC(=O)c1ccccc1)(c1ccccc1)c1ccccc1)c1ccccc1`, the Potency is 10.3 µM (active).

For the compound `CC(C)(C)Cc1c(C2CCCCC2)nc2ccc(Br)cn12`, the “activity change, negative = cytotoxicity” value was 11%.

For `Cc1ccccc1NC(=O)Cc1nc(COC(=O)CNC(=O)c2ccc(Cl)cc2Cl)cs1`, the “activity change, negative = cytotoxicity” value is 19.5%.

Take `CN[C@H]1C[C@H]2c3cc(Oc4ccccc4C)ccc3CCN2C(=O)[C@H]1[C@H](C)O`: the “activity change, negative = cytotoxicity” value was 27.8%.

Regarding `OC[C@@H]1CN(Cc2cccs2)C[C@H](n2cnc3c(NC4CCCC4)ncnc32)O1`, the “activity change, negative = cytotoxicity” value was 2.36%.

`O=C(CSc1nc2cccc(F)c2c(=O)n1-c1ccccc1)Nc1ccc2c(c1)CCC2`: the “activity change, negative = cytotoxicity” value is 9.88%.

Consider `Cc1ccc(-c2nn(CCC(=O)Nc3ccc(OC(F)(F)F)cc3)c(=O)c3ccccc23)cc1`, for which the “activity change, negative = cytotoxicity” value was -14.4%.

For `C=CCSc1nc(Cc2ccc(Cl)cc2)nc2ccccc12`, the Potency was 16.4 µM (active).

`COc1ccc(C(CCN(Cc2ccc(OC)c(OC)c2)C(=O)CCl)c2ccccc2)cc1` (stereo not given): the Potency was 20.6 µM (active).

On to `COc1ccc(C(CNC(=O)c2ccc(OCc3cscn3)cc2)N2CCCC2)cc1` (stereo not given), for which the “activity change, negative = cytotoxicity” value is -28.3%.

On to `CCCCc1ccc(S(=O)(=O)NC(=O)C2(C)CCN2C(=O)c2c(C)noc2C)cc1` (stereo not given), for which the “activity change, negative = cytotoxicity” value is -17.6%.

For the compound `O=C(Nc1cc(S(=O)(=O)Nc2ccc(Cl)cc2)ccc1O)c1ccc(F)cc1F`, the Potency was 23.1 µM (active).

On to `COc1ccc(CN(C)C(=O)CC(c2ccccc2)c2ccccc2)cc1`, for which the “activity change, negative = cytotoxicity” value was -6.46%.

In the case of `CCCn1nc(NC(=O)C(C)C)c2cc3cc(OC)ccc3nc21`, the “activity change, negative = cytotoxicity” value was 2%.

With `CCOc1cc(/C=N/NC(=O)c2ccncc2)cc(Br)c1O`, the “activity change, negative = cytotoxicity” value is 23.2%.

In the case of `CCCCC(=O)N/N=C(\C)CC(=O)Nc1cc(Cl)ccc1OC`, the “activity change, negative = cytotoxicity” value is 15.9%.

Regarding `COC(=O)Cc1[nH]n(-c2nc3ccccc3s2)c(=O)c1C(C)=Nc1ccc(OC)cc1`, the Potency is 9.2 µM (active).

`COc1cc(OC)cc(C2=Cc3ccccc3C(CC(=O)c3ccco3)N2c2ccc(-c3cnc(OC)nc3)cc2)c1` (stereo not given): the “activity change, negative = cytotoxicity” value is 0%.

`COc1ccc(C(=O)C(OP(=O)(OC)OC)c2ccccc2OC)cc1` (stereo not given): the “activity change, negative = cytotoxicity” value is -16.5%.

On to `CN(C)c1ccnc(Nc2ccc(F)cc2)c1C#N`, for which the “activity change, negative = cytotoxicity” value was 4.23%.

Consider `COc1ccc(/C=C/c2ccnc3ccccc23)cc1OC`, for which the “activity change, negative = cytotoxicity” value was -2.31%.

In the case of `COc1cc(Br)cc2cc(S(=O)(=O)c3ccccc3)c(=O)oc12`, the “activity change, negative = cytotoxicity” value was 20.1%.

Consider `O=C(c1cccs1)C1C(c2ccc(Br)cc2)NC(=S)NC1(O)C(F)(F)F` (stereo not given), for which the Potency is 20.6 µM (active).
